± gives the uncertainty stated by the source.
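Note: viable cell number estimated from Alamar Blue fluorescence read at 560/90, part of a single-dose primary screen of an FDA-approved drug library.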

For this assay, the system named is U87. As to the kind of experiment: cell viability relative to vehicle control; higher = less growth inhibition (less active). To be noted: 10 µM; 72 h.
Broadly, the cell viability is a read-out of living cells in per cent, often relative to untreated cells. With `COC1=C(OC)C(=O)C(CCCCCCCCCCO)=C(C)C1=O`, the cell viability turned out to be 93.41 ± 0.38%. For `c1cnc(N2CCN(Cc3ccc4c(c3)OCO4)CC2)nc1` [Piribedil] the value was 108.4 ± 0.77%.

Consider `CCN1CCN(c2cc3c(cc2F)c(=O)c(C(=O)O)cn3C2CC2)CC1`, for which the cell viability was found to be 109 ± 1.3%. As for `Nc1c2c(nc3ccccc13)CCCC2`, the cell viability came to 110 ± 18%. Consider `CC(C)(C)NCC(O)c1ccc(O)c(CO)c1` (stereo unspecified), for which the cell viability worked out at 98.8 ± 8.3%. For `COc1cc(C[C@@H](CO)[C@H](CO)Cc2ccc(O)c(OC)c2)ccc1O` the value was 96.4 ± 14%.

Source of the values: the supplement of paper PMC3898565.
